# Assay results: PubChem BioAssay (NCATS)
# Values joined by “and” are separate entries in the source; they are usually repeats but may differ in a detail not shown here. Equal entries are not always repeated. Inconclusive results are not listed. Entries that show only a call come without a potency. Active and inactive are the calls of the source. Calls follow the shape of the dose curve; as a rule, active = well fitted inhibition curve with a large enough effect; inconclusive = small, poorly fitted or top-dose-only effect; inactive = flat fitted curve, though single readings scatter.
# Assay: P-glycoprotein substrates identified in KB-8-5-11 adenocarcinoma cell line, qHTS therapeutic library screen (AID 1346987); also: nearly all actives have a fitted effect of over 65% in size
# Details: KB-8-5-11 (P-gp overexpressing) viability, CellTiter-Glo, 72 h; series mostly up to 44.5 µM
# Source text: The ATP-binding cassette transporters P-glycoprotein (P-gp) is known to limit brain penetration of many chemotherapy drugs. […] As such, we developed a high-throughput screen (HTS) to identify substrates of P-gp from a series of chemical libraries including the National Center for Advancing Translational Sciences Pharmaceutical Collection NPC, 2,816 compounds), testing a total of 10,804 compounds, most of which have known mechanisms of action. We used the CellTiter-Glo viability assay to test library compounds against the parental KB-3-1 human cervical adenocarcinoma cell line and the colchicine-selected sub-line KB-8-5-11 that over-expresses P-gp. KB-8-5-11 cells were also tested in the presence of a P-gp inhibitor (tariquidar) to assess reversability of transporter-mediated resistance. Of the tested compounds, a total of 90 P-gp substrates were identified including 55 newly identified P-gp substrates. Substrates were confirmed using an orthogonal killing assay against HEK-293 cells transfected with P-gp. As exemplars, we confirmed that […] (cyclin-dependent kinase inhibitor); AT9283, (Janus kinase 2/3 inhibitor); ispinesib (kinesin spindle protein inhibitor); gedatolisib (PKI-587, phosphoinositide 3-kinase/mammalian target of rampamycin inhibitor); GSK-690693 (AKT inhibitor); and KW-2478 (heat shock protein 90 inhibitor) were substrates , and direct ATPase stimulation was assessed. ABCG2 was also found to confer high levels of resistance to AT9283, GSK-690693 and gedatolisib, while ispinesib, AT7519 and KW-2478 were weaker substrates.
# The HeLa derivative cell line, KB-3-1, and its colchicine-selected, P-gp-overexpressing subline, KB-8-5-11 were maintained in DMEM with 10% FCS and Pen/Strep with glutamine at 37 degree C in 5% CO2. For KB-8-5-11 cells, colchicine was added to the medium at a concentration of 100 ng/mL. HEK-293 cells transfected with empty vector (pcDNA) or vector containing human ABCB1 (MDR-19) or ABCG2 (R-5) have been described previously (Robey, Lin, Qiu, Chan & Bates, 2011) and were maintained in EMEM supplemented with 10% FCS, Pen/Strep and glutamine with 2 mg/ml G418 to select for the expression of the transporter. Cultures were confirmed to be free of mycoplasma infection using the MycoAlert Mycoplasma Detection Kit (Lonza, Walkersville, MD). For the screen, assay medium was identical to culture medium except for KB-8-5-11 where colchicine was excluded from the medium.
# All cell lines were plated into 1536-well plates at 500 cells/well in 5 uL media. Compounds were then pinned in dose-response using a 1536-head pin tool (Kalypsis, San Diego, CA) and plates were incubated at 37 degree C in 5% CO2 for an additional 72 h. CellTiter-Glo reagent (Promega) was dispensed into the wells, incubated for 5 min and luminescence was read on a ViewLux instrument (Perkin-Elmer). Cytotoxic compounds were defined as those that yielded a curve class of -1.1, -1.2, -2.1, -2.2, -2.3, or -2.4, a maximum response of >50% and an AC50 of < 10 uM. Cherry-picked hits from screening analysis were tested with both the KB pair of cell lines, and the pcDNA (empty vector control) and MDR-19 (P-gp overexpressing) pair were tested, in the absence and presence of tariquidar.
# Potency is read from the fitted curve at half-maximal effect.
row,Structure (SMILES),Potency
1,COc1cc(OC)c(C(=O)CCCN2CCCC2)c(OC)c1,inactive
2,Cc1cc(C2CCCCC2)n(O)c(=O)c1,5.8 µM (active)
3,COC(=O)C1=C(C)NC(C)=C(C(=O)OC(C)C)C1c1cccc2nonc12 (stereo not given),inactive
4,CN(C)C(=O)[C@H](O)[C@H](Cc1ccccc1)NC(=O)c1cc2cc(Cl)ccc2[nH]1,inactive
5,NS(=O)(=O)c1cc(C(=O)O)c(NCc2ccco2)cc1Cl,inactive
6,CC1=C(C)C(=O)C(C(CCCCCC(=O)O)c2ccccc2)=C(C)C1=O (stereo not given),inactive
7,c1ccc2[nH]c(-c3cscn3)nc2c1,inactive
8,Oc1ccc(OCc2ccccc2)cc1,inactive
9,Nc1ccn([C@@H]2O[C@H](CO)[C@@H](O)C2O)c(=O)n1 (stereo not given in full),inactive
10,CCCCCCCCCCCCCCCCCCCCCCO,inactive
11,NC(=NCc1ccccc1)NC(=O)c1nc(Cl)c(N)nc1N,inactive
12,CC1=C(C(=O)O)N2C(=O)[C@@H](NC(=O)[C@H](N)C3=CCC=CC3)[C@H]2SC1,inactive
13,CC(=O)Nc1ccc(O)cc1,inactive
14,Clc1ccc(C(Cn2ccnc2)OCc2ccsc2Cl)c(Cl)c1 (stereo not given),18.4 µM (active)
15,Cc1cccc(-c2[nH]ncc2-c2ccc3ncccc3n2)n1,inactive
16,CCCOc1ccc2nc(NC(=O)OC)[nH]c2c1,231 nM (active) and 651 nM (active) and 11.8 nM (active)
17,CC(C)c1ccc2oc3nc(N)c(C(=O)O)cc3c(=O)c2c1,inactive
18,CN(c1nccc(=O)[nH]1)C1CCN(c2nc3ccccc3n2Cc2ccc(F)cc2)CC1,inactive
19,CC(S)C(=O)NCC(=O)O (stereo not given),inactive
20,O=c1c(O)c(-c2cc(O)c(O)c(O)c2)oc2cc(O)cc(O)c12,inactive

row,Structure (SMILES),Potency
1,Cc1cc2c(s1)Nc1ccccc1N=C2N1CCN(C)CC1,inactive
2,O=C(OC1C[C@H]2CC[C@@H](C1)[N+]21CCCC1)C(O)(c1ccccc1)c1ccccc1 (stereo not given in full),inactive
3,C[C@@H](N)C1CCC(C(=O)Nc2ccncc2)CC1 (stereo not given in full),inactive
4,CCC1=C(C)CN(C(=O)NCCc2ccc(S(=O)(=O)NC(=O)NC3CCC(C)CC3)cc2)C1=O (stereo not given),inactive
5,Cc1c(OCC(F)(F)F)ccnc1CS(=O)c1nc2ccccc2[nH]1 (stereo not given),inactive
6,Cc1c(C(=O)NN2CCCCC2)nn(-c2ccc(Cl)cc2Cl)c1-c1ccc(Cl)cc1,20.6 µM (active)
7,Nc1ccc(S(N)(=O)=O)cc1,inactive
8,Cc1ccc(S(=O)(=O)NC(=O)NN2CC3CCCC3C2)cc1 (stereo not given),inactive
9,Cc1nc(Nc2ncc(C(=O)Nc3c(C)cccc3Cl)s2)cc(N2CCN(CCO)CC2)n1,inactive
10,CN(C)CCc1c[nH]c2ccc(Cn3cncn3)cc12,inactive
11,Cc1nc(-c2ccc(OCC(C)C)c(C#N)c2)sc1C(=O)O,inactive
12,O=c1oc2cc(O)ccc2s1,inactive
13,CNC[C@H](O)c1ccc(O)c(O)c1,inactive
14,O=c1c(O)c(-c2ccc(O)cc2O)oc2cc(O)cc(O)c12,inactive
15,CCCc1cc(=O)[nH]c(=S)[nH]1,inactive
16,O=C(O)c1cccc(-c2noc(-c3ccccc3F)n2)c1,inactive
17,O=C(NCCO[N+](=O)[O-])c1cccnc1,inactive
18,CC1Cc2ccccc2N1NC(=O)c1ccc(Cl)c(S(N)(=O)=O)c1 (stereo not given),inactive
19,Nc1cc(C(Cl)=C(Cl)Cl)c(S(N)(=O)=O)cc1S(N)(=O)=O,inactive
20,CNC[C@@H](O)[C@@H](O)[C@H](O)[C@H](O)CO,inactive
